Measurements published in ChEMBL document CHEMBL3988442, “University of Dundee, Small-Polar-MMV Screening Library” (2021).
Out of some 66,000 compounds screened, about 960 (1.5%) showed an effect of 50% or more. The full list was thinned out, with strong results kept by preference.

Test system: Trypanosoma brucei
Test: Trypanosoma brucei 72 hour study
Type: functional, organism-based
Parameters: scale not given: in the data most compounds retested in dose-response had high values

## COc1ccc(OCC2CCCN(c3nc(CO)cs3)C2)cc1 (centres undefined)
30 µM, 30.03 µM
  Percent Effect: 85.11%

## Cc1ccc(OCC2CCCN(c3nc(CO)cs3)C2)cc1 (centres undefined)
30 µM, 30.03 µM
  Percent Effect: 49.4%

## OCc1csc(N2CCCC(COc3cccc(F)c3)C2)n1 (centres undefined)
30 µM, 30.03 µM
  Percent Effect: -13.56%

## CCc1c(C)nc2cc(-c3nccn3C)nn2c1N1CCCC(CO)C1 (centres undefined)
30.3 µM, […]
  Percent Effect: 50.14%

## Cc1nc2cc(-c3nccn3C)nn2c(N2CCCC(CO)C2)c1C (centres undefined)
30.3 µM, […]
  Percent Effect: 21.68%

## Cc1nc2cc(-c3nccn3C)nn2c(N2CCCC(O)C2)c1C.Cl (centres undefined)
30.3 µM, […]
  Percent Effect: -11.86%

## Cc1ccc(CN2CCOC3(COCCN(CCN(C)C)C3)C2)o1.O=C(O)C(F)(F)F.O=C(O)C(F)(F)F.O=C(O)C(F)(F)F (centres undefined)
30 µM, 30.03 µM
  Percent Effect: 20.44%

## OC(CNC1CCOCC1)c1cccc(OCc2ccccc2)c1 (centres undefined)
30 µM, 30.03 µM
  Percent Effect: -36.97%

## CN1CCC(NCC(O)c2cccc(OCc3ccccc3)c2)CC1 (centres undefined)
30 µM, 30.03 µM
  Percent Effect: 101.3%

## OC(CNC1CCSCC1)c1cccc(OCc2ccccc2)c1 (centres undefined)
30 µM, 30.03 µM
  Percent Effect: -20.69%

## Cl.c1cc(NCc2ccncc2)nc(C2CCCN2)c1 (centres undefined)
30.3 µM, […]
  Percent Effect: 7.613%

## CC(C)(C)c1ccc(-n2ncc3c2CCCC3N)cc1 (centres undefined)
30 µM, 30.03 µM
  Percent Effect: 97.82%

## Cc1ccc(-n2ncc3c2CCCC3N)cc1C (centres undefined)
30 µM, 30.03 µM
  Percent Effect: -37.31%

## Cc1cc(C)cc(-n2ncc3c2CCCC3N)c1 (centres undefined)
30 µM, 30.03 µM
  Percent Effect: -36.85%

## CN(C)C(=O)C1CCN(C2CCN(CC3CC3)CC2)CC1.O=C(O)C(F)(F)F.O=C(O)C(F)(F)F
30.3 µM, […]
  Percent Effect: -10.13%

## CCc1nc(C2CCCN2C(=O)c2ccc3c(c2)nnn3C)no1 (centres undefined)
10 µM
  Percent Effect: -25.38%
30.3 µM, […]
  Percent Effect: -22.91%

## c1ccc(-c2nc(CN3CCCC3Cn3cncn3)no2)cc1 (centres undefined)
30.3 µM, […]
  Percent Effect: 6.98%

## CCN(CC)C(=O)C1CCN(c2ccc(Cl)cc2C#N)CC1
30.3 µM, […]
  Percent Effect: -5.722%

## CC1CCN(C(=O)C2CCN(c3ccc(Cl)cc3C#N)CC2)CC1
30.3 µM, […]
  Percent Effect: 28.97%

## N#Cc1cc(Cl)ccc1N1CCN(C(=O)C2CCC2)CC1
30.3 µM, […]
  Percent Effect: 81.04%

## O=C(O)C(F)(F)F.O=C(c1cccnc1)N1CCC2(CC1)COCCN(c1ncccn1)C2
30 µM, 30.03 µM
  Percent Effect: -13.17%

## COc1ccc(N2Cc3nc(N)ncc3C2=O)cc1Cl
30 µM, 30.03 µM
  Percent Effect: -4.562%

## Cc1cc(S(=O)(=O)NCC(C)(C)N)c(F)cc1F.Cl
30 µM, 30.03 µM
  Percent Effect: -16.3%

## CC(C)Nc1nc2c(cc1C(=O)NCC1CC1)CCNCC2.O=C(O)C(F)(F)F.O=C(O)C(F)(F)F
30 µM, 30.03 µM
  Percent Effect: -26.83%

## CC(C)CNc1nc2c(cc1C(=O)NCC1CC1)CCNCC2
30 µM, 30.03 µM
  Percent Effect: 100.1%

## CNC(=O)c1cc2c(nc1NCC1CC1)CCNCC2
30 µM, 30.03 µM
  Percent Effect: -38.29%

## O=C(O)C(F)(F)F.O=C1CCCN1Cc1nnc2n1CCN(Cc1ccccn1)CC2
30.3 µM, […]
  Percent Effect: -8.188%

## Cc1cc(C[C@@H]2CCC[C@H]2NCc2c[nH]nc2-c2ccccc2)on1.O=C(O)CC(O)(CC(=O)O)C(=O)O
30.3 µM, […]
  Percent Effect: 19.9%

## CNC(=O)c1cc2c(nc1NCC(C)C)CCN(c1ncccn1)CC2.O=C(O)C(F)(F)F
30.3 µM, […]
  Percent Effect: 98.85%

## CNC(=O)c1cc2c(nc1NCC(C)C)CCN(C)CC2.O=C(O)C(F)(F)F.O=C(O)C(F)(F)F
30.3 µM, […]
  Percent Effect: -104.3%

## CNC(=O)c1cc2c(nc1NCC(C)C)CCN(c1ccncn1)CC2.O=C(O)C(F)(F)F
30 µM, 30.03 µM
  Percent Effect: -20.72%

## O=C(CSc1ccc2c(c1)OCCO2)NS(=O)(=O)c1cc(F)ccc1F
30 µM, 30.03 µM
  Percent Effect: 61.54%

## O=C(CSc1ccc2c(c1)OCCO2)NS(=O)(=O)c1ccccc1F
30 µM, 30.03 µM
  Percent Effect: -24.23%

## O=C(CSc1ccc(F)c(F)c1)NS(=O)(=O)c1ccc2c(c1)OCCO2
30 µM, 30.03 µM
  Percent Effect: -8.026%

## CN1C(=O)CC(c2ccccc2)C12CCN(CC1CCOCC1)CC2.O=C(O)C(F)(F)F (centres undefined)
30.3 µM, […]
  Percent Effect: -3.358%

## O=C(O)C(F)(F)F.O=c1cc(Cn2cncn2)nc2n1CCCN(Cc1ccc(F)cc1)C2
30 µM, 30.03 µM
  Percent Effect: 27.77%

## O=C(O)C(F)(F)F.O=C(O)C(F)(F)F.O=c1cc(Cn2cncn2)nc2n1CCCN(CCN1CCCC1)C2
30 µM, 30.03 µM
  Percent Effect: 14.15%

## COCCN1CCCn2c(nc(Cn3cncn3)cc2=O)C1.O=C(O)C(F)(F)F
30 µM, 30.03 µM
  Percent Effect: 64.46%

## O=C(O)C(F)(F)F.c1cnc(NCc2nnn3c2CN(CC2CC2)CCC3)nc1
30.3 µM, […]
  Percent Effect: -52.08%

## Cc1nn(C)c(N(C)C)c1CNC1CCc2cc(F)ccc21.Cl (centres undefined)
10 µM
  Percent Effect: -39.72%

## O=C(c1ccoc1)N1CCc2ncc(Cn3cccn3)n2CC1
30.3 µM, […]
  Percent Effect: -11.59%

## Cc1ccc(C(=O)N2CCc3ncc(Cn4cccn4)n3CC2)cn1
30.3 µM, […]
  Percent Effect: -7.438%

## Cn1cccc1C(=O)N1CCc2ncc(Cn3cccn3)n2CC1
30 µM, 30.03 µM
  Percent Effect: 59.24%

## CS(=O)(=O)NCc1cncc2c1CCN(C(=O)c1cccnc1)C2.Cl.Cl
30.3 µM, […]
  Percent Effect: -7.257%

## COCC1CN(Cc2ccoc2)Cc2nnn(C)c21.O=C(O)C(F)(F)F (centres undefined)
30 µM, 30.03 µM
  Percent Effect: -46.26%

## CCc1c(C)nc2cc(C3CCN(Cc4cccnc4)C3)nn2c1O (centres undefined)
30.3 µM, […]
  Percent Effect: 7.415%

## CCc1c(C)nc2cc(C3CCN(Cc4cccc(F)c4)C3)nn2c1O (centres undefined)
30.3 µM, […]
  Percent Effect: 27.1%

## CCc1c(C)nc2cc(C3CCN(CCc4ccccc4)C3)nn2c1O (centres undefined)
30.3 µM, […]
  Percent Effect: 58.63%
